In doi:10.1101/2024.03.05.583629:

Target: pT7_6His-AlfaTag-HOXD13 (human, UniProt P35453 263-343)
Test: PADIT-seq
Details: dsDNA, one strand shown

Chain of pT7_6His-AlfaTag-HOXD13 (P35453 263-343): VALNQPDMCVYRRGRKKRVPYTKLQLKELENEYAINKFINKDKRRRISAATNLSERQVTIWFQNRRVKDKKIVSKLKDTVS

Q: Which binding signal does the source give for “CTCGAGGATATCAAGATCTGGCCTCGGCCGCCCAACTGGAACCTCTAGCTAGCCGACTCACTATAGGGATAATCGCCCTGAGCAAAGACC” here?
A: The binding signal was -1.02 ± 0.119 log2FC.

Q: How did the binding signal turn out when “CTCGAGGATATCAAGATCTGGCCTCGGCAAGATAAAAGGAACCTCTAGCTAGCCGACTCACTATAGGGATAATCGCCCTGAGCAAAGACC” was run?
A: The binding signal was 0.282 ± 0.0917 log2FC.

Q: “CTCGAGGATATCAAGATCTGGCCTCGGCCTGGTAAAAGGAACCTCTAGCTAGCCGACTCACTATAGGGATAATCGCCCTGAGCAAAGACC” was tested. Which binding signal did it give?
A: Its binding signal is 0.442 ± 0.0982 log2FC.

Q: How did the binding signal turn out when “CTCGAGGATATCAAGATCTGGCCTCGGCGTTTTAGCTGGAACCTCTAGCTAGCCGACTCACTATAGGGATAATCGCCCTGAGCAAAGACC” was run?
A: Its binding signal is -0.719 ± 0.136 log2FC.

Q: Which binding signal does the source give for “CTCGAGGATATCAAGATCTGGCCTCGGCGCGTGGAAGGGAACCTCTAGCTAGCCGACTCACTATAGGGATAATCGCCCTGAGCAAAGACC” here?
A: Its binding signal is -0.832 ± 0.125 log2FC.

Q: With “CTCGAGGATATCAAGATCTGGCCTCGGCATTTTATTGGGAACCTCTAGCTAGCCGACTCACTATAGGGATAATCGCCCTGAGCAAAGACC” as the sequence, how does the binding signal read?
A: The binding signal was 3.32 ± 0.0805 log2FC.

Q: “CTCGAGGATATCAAGATCTGGCCTCGGCATTTTACAAGGAACCTCTAGCTAGCCGACTCACTATAGGGATAATCGCCCTGAGCAAAGACC” was tested. Which binding signal did it give?
A: The binding signal was 3.41 ± 0.0871 log2FC.

Q: With “CTCGAGGATATCAAGATCTGGCCTCGGCCGATTAAAAGGAACCTCTAGCTAGCCGACTCACTATAGGGATAATCGCCCTGAGCAAAGACC” as the sequence, how does the binding signal read?
A: Its binding signal is 1.2 ± 0.104 log2FC.

Q: With “CTCGAGGATATCAAGATCTGGCCTCGGCATTTTACCAGGAACCTCTAGCTAGCCGACTCACTATAGGGATAATCGCCCTGAGCAAAGACC” as the sequence, how does the binding signal read?
A: Its binding signal is 0.505 ± 0.0919 log2FC.

Q: How did the binding signal turn out when “CTCGAGGATATCAAGATCTGGCCTCGGCGCGATAGCGGGAACCTCTAGCTAGCCGACTCACTATAGGGATAATCGCCCTGAGCAAAGACC” was run?
A: Its binding signal is -0.758 ± 0.131 log2FC.

Q: “CTCGAGGATATCAAGATCTGGCCTCGGCCTTTTACCCGGAACCTCTAGCTAGCCGACTCACTATAGGGATAATCGCCCTGAGCAAAGACC” was tested. Which binding signal did it give?
A: Its binding signal is -0.00238 ± 0.0891 log2FC.

Q: Which binding signal does the source give for “CTCGAGGATATCAAGATCTGGCCTCGGCCTTTTATCTGGAACCTCTAGCTAGCCGACTCACTATAGGGATAATCGCCCTGAGCAAAGACC” here?
A: Its binding signal is 0.811 ± 0.0782 log2FC.

Q: With “CTCGAGGATATCAAGATCTGGCCTCGGCGTTTTATTAGGAACCTCTAGCTAGCCGACTCACTATAGGGATAATCGCCCTGAGCAAAGACC” as the sequence, how does the binding signal read?
A: Its binding signal is 3.19 ± 0.0762 log2FC.

Q: With “CTCGAGGATATCAAGATCTGGCCTCGGCCCAGTAAAAGGAACCTCTAGCTAGCCGACTCACTATAGGGATAATCGCCCTGAGCAAAGACC” as the sequence, how does the binding signal read?
A: Its binding signal is 2.32 ± 0.0885 log2FC.

Q: Which binding signal does the source give for “CTCGAGGATATCAAGATCTGGCCTCGGCCCACTAAAAGGAACCTCTAGCTAGCCGACTCACTATAGGGATAATCGCCCTGAGCAAAGACC” here?
A: Its binding signal is 1.42 ± 0.114 log2FC.

Q: “CTCGAGGATATCAAGATCTGGCCTCGGCGTTTTAACCGGAACCTCTAGCTAGCCGACTCACTATAGGGATAATCGCCCTGAGCAAAGACC” was tested. Which binding signal did it give?
A: The binding signal was -0.0101 ± 0.0939 log2FC.

Q: How did the binding signal turn out when “CTCGAGGATATCAAGATCTGGCCTCGGCATTTTAGTCGGAACCTCTAGCTAGCCGACTCACTATAGGGATAATCGCCCTGAGCAAAGACC” was run?
A: The binding signal was -0.427 ± 0.127 log2FC.

Q: For “CTCGAGGATATCAAGATCTGGCCTCGGCCTTTTATTAGGAACCTCTAGCTAGCCGACTCACTATAGGGATAATCGCCCTGAGCAAAGACC”, which binding signal is on record?
A: Its binding signal is 3.32 ± 0.0849 log2FC.

Q: “CTCGAGGATATCAAGATCTGGCCTCGGCTTTTTAACCGGAACCTCTAGCTAGCCGACTCACTATAGGGATAATCGCCCTGAGCAAAGACC” was tested. Which binding signal did it give?
A: The binding signal was 0.739 ± 0.095 log2FC.

Q: For “CTCGAGGATATCAAGATCTGGCCTCGGCTGATTAAAAGGAACCTCTAGCTAGCCGACTCACTATAGGGATAATCGCCCTGAGCAAAGACC”, which binding signal is on record?
A: Its binding signal is 1.86 ± 0.0796 log2FC.

Q: For “CTCGAGGATATCAAGATCTGGCCTCGGCTGTGTAAAAGGAACCTCTAGCTAGCCGACTCACTATAGGGATAATCGCCCTGAGCAAAGACC”, which binding signal is on record?
A: Its binding signal is 1.46 ± 0.0852 log2FC.

Q: How did the binding signal turn out when “CTCGAGGATATCAAGATCTGGCCTCGGCTGTTTAAAAGGAACCTCTAGCTAGCCGACTCACTATAGGGATAATCGCCCTGAGCAAAGACC” was run?
A: The binding signal was 1.97 ± 0.0666 log2FC.

Q: For “CTCGAGGATATCAAGATCTGGCCTCGGCTTTTTATCAGGAACCTCTAGCTAGCCGACTCACTATAGGGATAATCGCCCTGAGCAAAGACC”, which binding signal is on record?
A: Its binding signal is 2.36 ± 0.0842 log2FC.

Q: With “CTCGAGGATATCAAGATCTGGCCTCGGCAAACCACGCGGAACCTCTAGCTAGCCGACTCACTATAGGGATAATCGCCCTGAGCAAAGACC” as the sequence, how does the binding signal read?
A: The binding signal was -0.989 ± 0.132 log2FC.

Q: For “CTCGAGGATATCAAGATCTGGCCTCGGCCGCATACGCGGAACCTCTAGCTAGCCGACTCACTATAGGGATAATCGCCCTGAGCAAAGACC”, which binding signal is on record?
A: Its binding signal is -1.09 ± 0.122 log2FC.

Q: With “CTCGAGGATATCAAGATCTGGCCTCGGCAAAATAAAAGGAACCTCTAGCTAGCCGACTCACTATAGGGATAATCGCCCTGAGCAAAGACC” as the sequence, how does the binding signal read?
A: Its binding signal is 1.46 ± 0.0905 log2FC.

Q: Which binding signal does the source give for “CTCGAGGATATCAAGATCTGGCCTCGGCACGATAAAAGGAACCTCTAGCTAGCCGACTCACTATAGGGATAATCGCCCTGAGCAAAGACC” here?
A: Its binding signal is 1.32 ± 0.0937 log2FC.

Q: How did the binding signal turn out when “CTCGAGGATATCAAGATCTGGCCTCGGCTTTTTATACGGAACCTCTAGCTAGCCGACTCACTATAGGGATAATCGCCCTGAGCAAAGACC” was run?
A: The binding signal was 2.44 ± 0.0818 log2FC.

Q: For “CTCGAGGATATCAAGATCTGGCCTCGGCTATGTAAAAGGAACCTCTAGCTAGCCGACTCACTATAGGGATAATCGCCCTGAGCAAAGACC”, which binding signal is on record?
A: Its binding signal is 1.05 ± 0.102 log2FC.

Q: With “CTCGAGGATATCAAGATCTGGCCTCGGCGCGATGGCGGGAACCTCTAGCTAGCCGACTCACTATAGGGATAATCGCCCTGAGCAAAGACC” as the sequence, how does the binding signal read?
A: The binding signal was -0.944 ± 0.133 log2FC.

Q: For “CTCGAGGATATCAAGATCTGGCCTCGGCCGCTTACGCGGAACCTCTAGCTAGCCGACTCACTATAGGGATAATCGCCCTGAGCAAAGACC”, which binding signal is on record?
A: The binding signal was -0.713 ± 0.125 log2FC.

Q: With “CTCGAGGATATCAAGATCTGGCCTCGGCGTTTTACCGGGAACCTCTAGCTAGCCGACTCACTATAGGGATAATCGCCCTGAGCAAAGACC” as the sequence, how does the binding signal read?
A: The binding signal was 1.01 ± 0.0969 log2FC.

Q: For “CTCGAGGATATCAAGATCTGGCCTCGGCACTCTAAAAGGAACCTCTAGCTAGCCGACTCACTATAGGGATAATCGCCCTGAGCAAAGACC”, which binding signal is on record?
A: Its binding signal is 0.139 ± 0.11 log2FC.

Q: How did the binding signal turn out when “CTCGAGGATATCAAGATCTGGCCTCGGCCTTTTATTCGGAACCTCTAGCTAGCCGACTCACTATAGGGATAATCGCCCTGAGCAAAGACC” was run?
A: The binding signal was 1.67 ± 0.077 log2FC.

Q: “CTCGAGGATATCAAGATCTGGCCTCGGCTTTTTACCGGGAACCTCTAGCTAGCCGACTCACTATAGGGATAATCGCCCTGAGCAAAGACC” was tested. Which binding signal did it give?
A: Its binding signal is 0.978 ± 0.0873 log2FC.

Q: Which binding signal does the source give for “CTCGAGGATATCAAGATCTGGCCTCGGCCCCTTAAAAGGAACCTCTAGCTAGCCGACTCACTATAGGGATAATCGCCCTGAGCAAAGACC” here?
A: The binding signal was 2.7 ± 0.0989 log2FC.

Q: Which binding signal does the source give for “CTCGAGGATATCAAGATCTGGCCTCGGCTTTTTATGCGGAACCTCTAGCTAGCCGACTCACTATAGGGATAATCGCCCTGAGCAAAGACC” here?
A: Its binding signal is 2.03 ± 0.081 log2FC.

Q: How did the binding signal turn out when “CTCGAGGATATCAAGATCTGGCCTCGGCCACGTAAAAGGAACCTCTAGCTAGCCGACTCACTATAGGGATAATCGCCCTGAGCAAAGACC” was run?
A: Its binding signal is 1.76 ± 0.0916 log2FC.

Q: “CTCGAGGATATCAAGATCTGGCCTCGGCGCGCTCGCGGGAACCTCTAGCTAGCCGACTCACTATAGGGATAATCGCCCTGAGCAAAGACC” was tested. Which binding signal did it give?
A: The binding signal was -1.06 ± 0.163 log2FC.
